In the library only some 6.8% were active in any assay of this set; here they are far more common.
Spn DPM-DC inh = S. pneumoniae DPM-DC inhibition; actives 0.49% (n = 65,000); purified DPM-DC, PK/LDH coupled NADH fluorescence; AID 556; calls only at 10 µM;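 active = the 320 compounds with the highest percent inhibition in the single-dose primary screen, excluding strongly autofluorescent ones, cut at about 32% in these data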;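 also: kinetic rate of NADH fluorescence loss reporting ADP formed by the decarboxylase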
Autofluor 339 = intrinsic fluorescence of library compounds, ex339/em460 – biochemical, MLSMR library, data from DPM-DC assay, artefact control, profiling panel. compound autofluorescence, ex339/em460 nm, NADH buffer; hits give high values; 1 = no-compound wells, NADH background. fluorescence fold increase at 10 µM. actives 5.5% (n = 65,000). AID 709;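 active = at 10 µM, mean starting fluorescence two-fold or more over control wells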;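 also: signal is the first read of a kinetic run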
NADH coupling = blocks coupling enzymes of NAD/NADH assays. coupled PK/LDH NADH assays, four targets. IC50, µM (titrated, usually from 10 µM), without a hit: at the highest dose inhibition. actives 0.02% (n = 65,000);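 active = single-dose screening hits from any of four coupled enzyme assays that gave an IC50 when retested across doses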;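 also: the DPM-DC format reads NADH fluorescence rather than 340 nm absorbance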
Spn MK inh = S. pneumoniae mevalonate kinase inhibition; purified MK, PK/LDH-coupled NADH absorbance 340 nm; inhibition, % at 10 µM; actives 0.48% (n = 65,000); AID 555;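 active = ranked among the strongest by inhibition in the single 10 µM screen, a fixed top-ranked set picked for dose follow-up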
Abs 340nm = compounds absorbing at 340 nm. compound absorbance at 340 nm, fold over control. fold change at 10 µM. 65,000 tested, under 10 active;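 active = at 10 µM dose, initial 340 nm absorbance at least 2 fold that of control wells; inactive = change under 2 fold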;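 also: initial absorbance extrapolated from kinetic A340 decline of NADH oxidation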
PMK inhibit = inhibitors of Streptococcus pneumoniae phosphomevalonate kinase. purified PMK, PK/LDH-coupled NADH absorbance 340 nm. inhibition, % at 10 µM. actives 0.49% (n = 65,000);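 active = top-ranked compounds by inhibition in the single 10 µM screen, taking a fixed number of the strongest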;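 also: 0% = full reaction with DMSO carrier and 100% = background rate without enzyme reaction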
* = called active by the depositor; i = inactive; x = no result given; + = active, no number.

SMILES | Spn DPM-DC inh | Autofluor 339 | NADH coupling | Spn MK inh | Abs 340nm | PMK inhibit
Nc1c(C(=O)NC2CCCC2)c2nc3ccccc3nc2n1/N=C/c1cccnc1 | + | 3.21* | 15.0% | 0.0 | 1.18 | 0.0
CCOC(=O)c1[nH]c2ccc(OC)cc2c1NC(=O)CN1CCN(c2ccccn2)CC1 | + | 1.97 | 25.0% | 0.0 | 1.02 | 41.0
CC(=C1C(=O)c2ccccc2C1=O)N1CCN(Cc2ccccc2)CC1 | i | 1.04 | 5.0% | 5.0 | 1.17 | 8.0
N#Cc1nc(-c2cccs2)oc1N1CCOCC1 | x | 2.29* | 3.0% | 6.0 | 1.09 | 0.0
Cc1ccsc1C1C(C(=O)O)c2ccccc2C(=O)N1C (centres undefined) | + | 1.25 | 79.0% | 53.0* | 1.03 | 85.0*
CC(C)Cn1nc(NC(=O)C2CCCO2)c2cc3ccccc3nc21 (centres undefined) | i | 2.15* | 6.0% | 7.0 | 1.06 | 2.0
CC1(C)Cc2nc3oc4c(NCc5ccccc5)ncnc4c3cc2CO1 | x | 3.76* | 7.0% | 8.0 | 1.02 | 5.0
CCOc1cc2[nH]c(=O)n(CCC(=O)N3CCN(c4ccccc4OC)CC3)c(=O)c2cc1OCC | i | 1.32 | 5.0% | 7.0 | 1.05 | 8.0
CCN(CCCNC(=O)C1CCN(S(=O)(=O)c2cccc3nonc23)CC1)Cc1ccccc1 | i | 0.99 | 7.0% | 11.0 | 1.02 | 0.0
O=C(C1CCCCC1)N1CCC(n2nnc3ccccc32)CC1 | i | 1.04 | 4.0% | 6.0 | 1.01 | 5.0
COc1ccc(Cn2c(C)nc3c(c2=O)c2nc4ccccc4nc2n3Cc2ccco2)cc1 | i | 1.5 | 9.0% | 9.0 | 1.03 | 2.0
CCOc1ccc(-c2nnc(SCC(=O)N3CCN(c4ccccc4)CC3)o2)cc1 | i | 1.05 | 4.0% | 11.0 | 1.01 | 26.0*
COc1ccccc1NC(=O)c1oc2ccc(C)cc2c1C | i | 1.18 | 2.0% | 0.0 | 1.07 | 1.0
CCCOc1ccc(-c2nc(C#N)c(N3CCN(C)CC3)o2)cc1 | x | 3.87* | 2.0% | 4.0 | 1.1 | 0.0
N#Cc1c(N)nc(SCC(=O)NCCc2ccccc2)c(C#N)c1-c1cccs1 | x | 2.31* | 4.0% | 7.0 | 1.09 | 0.0
CCc1nc2ccccc2c(C(=O)OCC(=O)NCc2ccco2)c1C | i | 1.16 | 0.0% | 0.0 | 1.04 | 0.0
Cc1noc(C)c1CSCC(=O)OCC(=O)Nc1sccc1C#N | i | 1.08 | 6.0% | 0.0 | 1.03 | 17.0
c1ccc(Cn2c(-c3ccco3)nc3nc4ccccc4nc32)cc1 | x | 3.69* | 12.0% | 9.0 | 1.08 | 15.0
Cc1nn(C(=O)CCCC(=O)n2nc(C)c(Cl)c2C)c(C)c1Cl | i | 1.11 | 6.0% | 12.0 | 1.12 | 5.0
O=c1c2ccccc2cnn1-c1nc2ccccc2s1 | x | 2.95* | 3.0% | 0.0 | 0.99 | 13.0
CC(C)(C)S(=O)(=O)c1ccc2nc3c(n2c1)CCCC3 | x | 3.9* | 15.0% | 15.0 | 1.03 | 14.0
COc1ccc(Cn2c3nc4ccccc4nc3c3c(=O)n(Cc4ccco4)cnc32)cc1 | i | 1.81 | 5.0% | 8.0 | 1.09 | 0.0
COc1cccc(C2=CC(c3ccccc3)n3ncnc3N2)c1 (centres undefined) | i | 1.59 | 6.0% | 1.0 | 1.06 | 10.0
CCn1c(=O)c2cc(C(=O)Nc3cc(C)on3)sc2c2ccccc21 | x | 2.18* | 4.0% | 5.0 | 1.1 | 2.0
Cc1cccn2c(=O)c3cc(C(=O)NCCCN4CCOCC4)n(C)c3nc12 | x | 2.07* | 2.0% | 3.0 | 1.11 | 0.0
SMILES | Spn DPM-DC inh | Autofluor 339 | NADH coupling | Spn MK inh | Abs 340nm | PMK inhibit
Nc1cc(N)nc(SCc2cc(=O)oc3cc4c(cc23)CCC4)n1 | i | 1.09 | 7.0% | 5.0 | 1.09 | 15.0
Nc1c2c(nc3ccccc13)N(C1CCCCC1)CC2 | x | 2.32* | 25.0% | 49.0* | 1.11 | 0.0
CSc1nc2nc(C)cc(-c3ccccc3)n2n1 | i | 1.73 | 7.0% | 10.0 | 1.04 | 1.0
CCCCCCNc1cc2n(c(=O)n1)CCc1cc(OC)c(OC)cc1-2 | x | 3.36* | 8.0% | 7.0 | 1.13 | 8.0
CC(C)OC(=O)CSc1nc(N)c(C#N)c(-c2cccs2)c1C#N | i | 1.19 | 0.0% | 0.0 | 1.11 | 0.0
COCCN(Cc1cc2cc3c(cc2[nH]c1=O)OCO3)C(=O)c1cccs1 | + | 2.72* | 17.0% | 6.0 | 1.13 | 10.0
Cc1cnc(C(=O)Nc2cccc3cccnc23)cn1 | i | 1.04 | 6.0% | 2.0 | 1.06 | 13.0
CCOCC(=O)Nc1c(C(=O)Nc2ccc(OC)cc2OC)oc2ccccc12 | x | 2.37* | 3.0% | 6.0 | 1 | 11.0
COc1ccccc1-c1c(C)oc2c(CN3CCN(C)CC3)c(O)ccc2c1=O | x | 2.35* | 10.0% | 11.0 | 1.07 | 8.0
COc1ccc(CC(=O)Nc2cccc(-c3nnc(-c4ccco4)o3)c2)cc1 | i | 1.14 | 3.0% | 0.0 | 1.02 | 8.0
c1ccc(NC(=NCc2ccco2)c2ccccc2)cc1 | i | 1.13 | 9.0% | 0.0 | 1 | 27.0*
COc1ccc(-n2nc(C(=O)NCC(=O)NCc3ccco3)c3ccccc3c2=O)cc1 | i | 1.15 | 4.0% | 7.0 | 1.02 | 5.0
C=CCN(C)CCCNC(=O)/C=N/O | i | 1.06 | 4.0% | 4.0 | 1 | 8.0
Cc1ccc(-c2nn3c(C)nnc3s2)cc1NCc1c(F)cccc1Cl | i | 2.33* | 14.0% | 6.0 | 1.05 | 6.0
O=C(CSc1nnc2scc(-c3ccccc3)n12)N1CCN(Cc2ccccc2)CC1 | i | 1.06 | 2.0% | 3.0 | 1 | 12.0
Cc1ccc2[nH]c(-c3cccc(N)c3)cc2c1 | x | 3.82* | 9.0% | 7.0 | 1.04 | 10.0
CC1(C)CC(=O)c2cnc(N3CCN(c4ccccc4)CC3)nc2C1 | i | 1.16 | 4.0% | 5.0 | 1.03 | 6.0
O=C1CCC(C(=O)N(c2ccccc2)C2(C(=O)NC3CCCCC3)CCCCC2)N1 (centres undefined) | i | 1.1 | 3.0% | 3.0 | 1.02 | 6.0
CC1(C)CC(=O)c2cc(OCC(=O)NCCCN3CCN(c4ccccc4F)CC3)ccc2O1 | x | 3.42* | 2.0% | 0.0 | 1 | 13.0
CCN(CC)S(=O)(=O)c1ccc2c(c1)c(=O)c(C(=O)N1CCOCC1)cn2C | i | 0.99 | 6.0% | 4.0 | 1.02 | 12.0
O=C(CSc1nc2ncc(Br)cc2[nH]1)Nc1ccc2c(c1)OCO2 | i | 0.99 | 5.0% | 12.0 | 1.01 | 3.0
CC(C)(C)N1C(=O)Cc2c1nc(N)c1c(N)nc(N3CCCCC3CO)c(C#N)c21 (centres undefined) | x | 4.85* | 8.0% | 0.0 | 1.03 | 15.0
CCOc1ccc(Nc2cc(C)nc(N3CCOCC3)n2)cc1 | i | 1.03 | 7.0% | 9.0 | 0.99 | 10.0
Cc1cc(N2CCN(C3CCCC3)CC2)n2ncc(-c3ccccc3)c2n1 | i | 1.6 | 11.0% | 11.0 | 1.01 | 16.0
N#C/C(=C(/O)COC(=O)CCc1ccc(S(=O)(=O)N2CCOCC2)cc1)c1nc2ccccc2[nH]1 | i | 1.49 | 34.0% | 75.0* | 1.08 | 20.0

Screens from PubChem.
